27 compounds from PubChem BioAssay AID2629 (Broad Institute, 2010) can be followed below.

For orientation: inhibition means the relative decrease from the control value, in per cent.

The campaign covered roughly 320,000 compounds. About 1,900 (0.59%) were called active. The sample as a whole holds a higher share of actives than the screen did. Values without a mark were called inactive. No stated cut-off is given here; in the data, active means inhibition mostly above about 10% (no sharp cut-off); inactive means mostly below about 6.7%.

Sequence of Protein LANA1 (Human herpesvirus 8 type P (isolate GK18)) (Q9QR71 whole entry, looked up): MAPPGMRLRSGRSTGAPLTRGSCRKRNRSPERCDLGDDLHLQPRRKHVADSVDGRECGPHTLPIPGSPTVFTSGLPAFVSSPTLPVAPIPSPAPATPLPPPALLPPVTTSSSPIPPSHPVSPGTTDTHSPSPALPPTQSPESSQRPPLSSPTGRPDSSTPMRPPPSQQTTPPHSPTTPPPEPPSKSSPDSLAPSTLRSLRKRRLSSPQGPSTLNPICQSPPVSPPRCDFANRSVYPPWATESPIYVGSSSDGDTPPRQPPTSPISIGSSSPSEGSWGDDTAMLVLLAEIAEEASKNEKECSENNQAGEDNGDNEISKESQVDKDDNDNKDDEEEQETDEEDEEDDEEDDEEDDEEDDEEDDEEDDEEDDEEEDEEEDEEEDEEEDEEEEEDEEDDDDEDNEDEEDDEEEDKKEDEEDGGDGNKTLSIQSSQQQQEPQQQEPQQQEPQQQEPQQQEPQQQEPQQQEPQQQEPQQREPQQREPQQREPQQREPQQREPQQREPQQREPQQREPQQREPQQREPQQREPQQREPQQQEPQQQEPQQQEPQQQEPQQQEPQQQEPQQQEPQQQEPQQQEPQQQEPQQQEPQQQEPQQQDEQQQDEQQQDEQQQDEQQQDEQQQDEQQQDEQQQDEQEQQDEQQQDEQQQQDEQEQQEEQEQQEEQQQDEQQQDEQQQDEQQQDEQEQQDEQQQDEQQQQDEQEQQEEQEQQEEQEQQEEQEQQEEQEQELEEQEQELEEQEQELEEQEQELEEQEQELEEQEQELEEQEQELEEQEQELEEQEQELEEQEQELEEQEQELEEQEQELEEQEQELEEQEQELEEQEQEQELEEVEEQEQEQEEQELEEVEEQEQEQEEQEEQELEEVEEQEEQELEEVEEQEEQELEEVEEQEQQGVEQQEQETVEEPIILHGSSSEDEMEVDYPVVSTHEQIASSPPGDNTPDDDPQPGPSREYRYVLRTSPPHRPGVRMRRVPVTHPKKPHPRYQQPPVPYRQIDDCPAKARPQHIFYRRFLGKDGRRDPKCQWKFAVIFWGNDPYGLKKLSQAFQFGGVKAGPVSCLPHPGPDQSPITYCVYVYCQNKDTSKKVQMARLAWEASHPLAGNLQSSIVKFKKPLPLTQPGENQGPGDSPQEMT

The test addresses Protein LANA1 (Human herpesvirus 8 type P (isolate GK18)) (UniProt Q9QR71). Kind of test: blockers of LANA interaction with H2A/H2B – biochemical, FP readout, HTS, primary screen (AID 2629). Particulars: cell-free LANA-H2A/H2B peptide, fluorescence polarization, active compounds read high, concentration not given here. For orientation: Fluorescence polarisation rises when a labelled molecule tumbles more slowly, as on binding a larger partner.
With `CC(CO)(CO)NC(=O)c1ccc(=O)[nH]n1`, the inhibition was 3.9%.
As for `COC(=O)CNS(=O)(=O)c1ccc(Cc2ccc(S(=O)(=O)NCC(=O)OC)cc2)cc1`, the figure is 5.82%; as for `COc1ccc(C(=O)NC2CC2)cc1OC1CCN(Cc2ccc(SC)cc2)CC1`, 12.2% (active).
As for `Cc1ccc(CN(C(=O)c2sc3ccccc3c2Cl)C2CCS(=O)(=O)C2)cc1` (configuration not stated), the figure is 2.69%.
The value for `COc1ccc(NC(=O)C2CCCN(S(=O)(=O)c3cccc4cccnc34)C2)cc1` (configuration not stated) was -2.43%; that for `CCS(=O)(=O)n1nc(-c2ccccc2)nc1SCc1ccccc1` was 0.944%.
On to `COCCCNC(=S)N(CCN(C)C)Cc1cc2cc3c(cc2[nH]c1=O)OCCO3`, for which the inhibition is 9.12% (active).
The value for `C=CCN(C(=O)Cn1ncc2c1-c1cc(C)ccc1OC2)c1ccccc1` was -5.38%.
As for `Cc1nnc(SC(C(=O)c2ccccc2)c2ccccc2)[nH]c1=O` (configuration not stated), the figure is -2.85%; as for `O=S(=O)(Nc1cc(S(=O)(=O)N2CCOCC2)ccc1N1CCCC1)c1cccs1`, -1.3%; as for `O=C(NC1CCCCC1)C1CC(=O)N(CCc2ccccc2)C1` (configuration not stated), -0.144%.
As for `O=C(c1ccc2c(c1)OCO2)N1CCN(C(=O)c2ccco2)CC1`, the figure is -0.585%; as for `Cc1nnc(NC2=NCCCCC2)o1`, 4.02%.
On to `CS(=O)(=O)N(Cc1ccccc1Cl)c1ccc(C(=O)NCc2cccnc2)cc1`, for which the inhibition is 3.45%.
`COc1ccc(NC(=O)CCCC(=O)c2ccccc2)cc1`: the inhibition is 2.03%.
The value for `CCC1=Nc2cc(C(=O)NCCCN3CCOCC3)ccc2Sc2ccc(Br)cc21` was 3.58%.
Take `O=C(CN1CCc2ccccc2C1)Nc1cccc(S(=O)(=O)N2CCOCC2)c1`: the inhibition was 2.86%.
As for `COc1ccc(C)cc1Nc1nc(-c2c(C)[nH]c3ccccc23)cs1`, the figure is 39.5% (active).
For `C=CCN(c1ccc(Cl)cc1)S(=O)(=O)c1cccc(C(=O)OCC(=O)N(C)C)c1`, the inhibition is -2.64%.
As for `CCCCNc1ccc(C(=O)Nc2cccc(C)n2)cc1[N+](=O)[O-]`, the figure is -3.43%.
As for `Cc1ccc(C)c(NC(=O)COC(=O)Cn2c(C)csc2=O)c1`, the figure is -0.0986%; as for `Cc1nc(NC(CC(C)C)C(=O)O)c2nc(C)oc2n1` (configuration not stated), 11.3% (active).
`CN(CC(=O)Nc1cccc(F)c1)C(=O)C1CC(=O)N(CCc2ccccc2)C1` (configuration not stated): the inhibition was -5.92%.
As for `CCN(CCn1cccn1)Cc1nc(-c2ccc(C(=O)OC)cc2)no1`, the figure is 0.645%; as for `CCCCSCCCNC(=O)C1CCC(CNS(=O)(=O)c2ccc(NC(C)=O)cc2)CC1` (configuration not stated), -3.44%.
As for `COc1ccc(/C=C/C(=O)c2cc(Br)ccc(=O)c2O)cc1`, the figure is 182% (active).
The value for `CCC1=C(OC(=O)N(CC)CC)N2C(=O)OC(=NCCc3c[nH]c4ccccc34)[C@]2(C)[C@H]2C1=CC[C@H]1C(=O)N(CC)C(=O)[C@H]12` was 1.67%.
